Legend:
Experiment in all cases: SPOT peptide array binding signal intensity (averaged, normalized) (arbitrary units (background-subtracted, floor 0; scale differs between SH3 domains)); higher = stronger binding of the SH3 domain to the peptide
AgAbp1 = target: AgAbp1
Summary of the method: (§1)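 Binding signal is given in arbitrary units that differ between domains and is the normalized, background-subtracted spot intensity averaged across replicates. Each GST-SH3 fusion from one of four yeast species was made in E. coli BL21(DE3), purified on glutathione Sepharose and incubated at 10 μg/ml overnight at 4°C on cellulose-bound synthetic 15-mer peptides in which cysteines were replaced by serines. Detection used anti-GST antibody, an HRP anti-mouse secondary and luminol, followed by imaging and Genespotter quantification.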

AgBbc1 = target: AgBbc1
Summary of the method: as §1

AgBem1-D1 = target: AgBem1-D1
Summary of the method: as §1

AgBzz1-D1 = target: AgBzz1-D1
Summary of the method: as §1

AgBzz1-D2 = target: AgBzz1-D2
Summary of the method: as §1

AgCyk3 = target: AgCyk3
Summary of the method: as §1

AgFus1 = target: AgFus1
Summary of the method: as §1

AgHof1 = target: AgHof1
Summary of the method: as §1

AgHse1 = target: AgHse1
Summary of the method: as §1

AgLsb1 = target: AgLsb1
Summary of the method: as §1

AgLsb4 = target: AgLsb4
Summary of the method: as §1

AgMyo5 = target: AgMyo5
Summary of the method: as §1

AgNbp2 = target: AgNbp2
Summary of the method: as §1

AgRvs167 = target: AgRvs167
Summary of the method: as §1

AgSho1 = target: AgSho1
Summary of the method: as §1

AgSla1-D1-D2 = target: AgSla1-D1-D2
Summary of the method: as §1

AgSla1-D3 = target: AgSla1-D3
Summary of the method: as §1

CaAbp1-D1 = target: CaAbp1-D1
Summary of the method: as §1

CaAbp1-D2 = target: CaAbp1-D2
Summary of the method: as §1

CaBbc1 = target: CaBbc1
Summary of the method: as §1

CaBem1-D1 = target: CaBem1-D1
Summary of the method: as §1

CaBzz1-D1 = target: CaBzz1-D1
Summary of the method: as §1

CaBzz1-D2 = target: CaBzz1-D2
Summary of the method: as §1

CaCyk3 = target: CaCyk3
Summary of the method: as §1

CaFus1 = target: CaFus1
Summary of the method: as §1

CaHof1 = target: CaHof1
Summary of the method: as §1

CaHse1 = target: CaHse1
Summary of the method: as §1

CaLsb1 = target: CaLsb1
Summary of the method: as §1

CaLsb4 = target: CaLsb4
Summary of the method: as §1

CaMyo5 = target: CaMyo5
Summary of the method: as §1

CaNbp2 = target: CaNbp2
Summary of the method: as §1

CaRvs167 = target: CaRvs167
Summary of the method: as §1

CaRvs167-3 = target: CaRvs167-3
Summary of the method: as §1

CaSho1 = target: CaSho1
Summary of the method: as §1

CaSla1-D1-D2 = target: CaSla1-D1-D2
Summary of the method: as §1

CaSla1-D3 = target: CaSla1-D3
Summary of the method: as §1

ScAbp1 = target: ScAbp1
Summary of the method: as §1

ScBbc1 = target: ScBbc1
Summary of the method: as §1

ScBem1-D1 = target: ScBem1-D1
Summary of the method: as §1

ScBzz1-D1 = target: ScBzz1-D1
Summary of the method: as §1

ScBzz1-D2 = target: ScBzz1-D2
Summary of the method: as §1

ScCyk3 = target: ScCyk3
Summary of the method: as §1

ScFus1 = target: ScFus1
Summary of the method: as §1

ScHof1 = target: ScHof1
Summary of the method: as §1

ScHse1 = target: ScHse1
Summary of the method: as §1

ScLsb1 = target: ScLsb1
Summary of the method: as §1

ScLsb2 = target: ScLsb2
Summary of the method: as §1

ScLsb3 = target: ScLsb3
Summary of the method: as §1

ScLsb4 = target: ScLsb4
Summary of the method: as §1

ScMyo3 = target: ScMyo3
Summary of the method: as §1

ScMyo5 = target: ScMyo5
Summary of the method: as §1

ScNbp2 = target: ScNbp2
Summary of the method: as §1

ScPex13 = target: ScPex13
Summary of the method: as §1

ScRvs167 = target: ScRvs167
Summary of the method: as §1

ScSho1 = target: ScSho1
Summary of the method: as §1

ScSla1-D1-D2 = target: ScSla1-D1-D2
Summary of the method: as §1

ScSla1-D3 = target: ScSla1-D3
Summary of the method: as §1

SpAbp1-D1 = target: SpAbp1-D1
Summary of the method: as §1

SpBbc1 = target: SpBbc1
Summary of the method: as §1

SpBzz1-D1 = target: SpBzz1-D1
Summary of the method: as §1

## KNRKNLPTIPIRLSG
AgAbp1
  SPOT peptide array binding signal intensity: 4080
AgBbc1
  SPOT peptide array binding signal intensity: 456
AgBem1-D1
  SPOT peptide array binding signal intensity: 144
AgBzz1-D1
  SPOT peptide array binding signal intensity: 104
AgBzz1-D2
  SPOT peptide array binding signal intensity: 35
AgCyk3
  SPOT peptide array binding signal intensity: 1
AgFus1
  SPOT peptide array binding signal intensity: 63
AgHof1
  SPOT peptide array binding signal intensity: 240
AgHse1
  SPOT peptide array binding signal intensity: 206
AgLsb1
  SPOT peptide array binding signal intensity: 318
AgLsb4
  SPOT peptide array binding signal intensity: 108
AgMyo5
  SPOT peptide array binding signal intensity: ≤ 0
AgNbp2
  SPOT peptide array binding signal intensity: 1360
AgRvs167
  SPOT peptide array binding signal intensity: 5.83
AgSho1
  SPOT peptide array binding signal intensity: 4630
AgSla1-D1-D2
  SPOT peptide array binding signal intensity: 402
AgSla1-D3
  SPOT peptide array binding signal intensity: 7
CaAbp1-D1
  SPOT peptide array binding signal intensity: 1420
CaAbp1-D2
  SPOT peptide array binding signal intensity: 3510
CaBbc1
  SPOT peptide array binding signal intensity: 1560
CaBem1-D1
  SPOT peptide array binding signal intensity: 22
CaBzz1-D1
  SPOT peptide array binding signal intensity: 221
CaBzz1-D2
  SPOT peptide array binding signal intensity: 67.2
CaCyk3
  SPOT peptide array binding signal intensity: 8
CaFus1
  SPOT peptide array binding signal intensity: 382
CaHof1
  SPOT peptide array binding signal intensity: 0.25
CaHse1
  SPOT peptide array binding signal intensity: 28.2
CaLsb1
  SPOT peptide array binding signal intensity: 0.5
CaLsb4
  SPOT peptide array binding signal intensity: 1340
CaMyo5
  SPOT peptide array binding signal intensity: ≤ 0
CaNbp2
  SPOT peptide array binding signal intensity: 398
CaRvs167
  SPOT peptide array binding signal intensity: 283
CaRvs167-3
  SPOT peptide array binding signal intensity: 23.8
CaSho1
  SPOT peptide array binding signal intensity: 1100
CaSla1-D1-D2
  SPOT peptide array binding signal intensity: 672
CaSla1-D3
  SPOT peptide array binding signal intensity: ≤ 0
ScAbp1
  SPOT peptide array binding signal intensity: 634
ScBbc1
  SPOT peptide array binding signal intensity: 46.8
ScBem1-D1
  SPOT peptide array binding signal intensity: 19
ScBzz1-D1
  SPOT peptide array binding signal intensity: 35.5
ScBzz1-D2
  SPOT peptide array binding signal intensity: 7
ScCyk3
  SPOT peptide array binding signal intensity: 17
ScFus1
  SPOT peptide array binding signal intensity: 63
ScHof1
  SPOT peptide array binding signal intensity: 3
ScHse1
  SPOT peptide array binding signal intensity: 582
ScLsb1
  SPOT peptide array binding signal intensity: 462
ScLsb2
  SPOT peptide array binding signal intensity: 824
ScLsb3
  SPOT peptide array binding signal intensity: 2010
ScLsb4
  SPOT peptide array binding signal intensity: 80
ScMyo3
  SPOT peptide array binding signal intensity: 4.5
ScMyo5
  SPOT peptide array binding signal intensity: 1
ScNbp2
  SPOT peptide array binding signal intensity: 1180
ScPex13
  SPOT peptide array binding signal intensity: 148
ScRvs167
  SPOT peptide array binding signal intensity: 774
ScSho1
  SPOT peptide array binding signal intensity: 5890
ScSla1-D1-D2
  SPOT peptide array binding signal intensity: 2930
ScSla1-D3
  SPOT peptide array binding signal intensity: 27.8
SpAbp1-D1
  SPOT peptide array binding signal intensity: 1210
SpBbc1
  SPOT peptide array binding signal intensity: 5.5
SpBzz1-D1
  SPOT peptide array binding signal intensity: 512

From the supplement of paper PMC4466140
